# Experimental data from article PMC4336329 (PLoS ONE, 2015).
# Among all 310,000 compounds or so, about 14,000 (4.5%) showed an effect of 50% or more. The effect is printed as a negative number. The entries come from a sample that favours strong results as a whole.
# Target: human ether-à-go-go-related gene (hERG) potassium channel (human, UniProt Q12809)
# Assay: primary screen, population patch clamp on CHO cells stably expressing hERG; higher = less effect of the substance
# 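Note: peak tail current of the secondary pulse compared with the same well before compound.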
# Sequence of human ether-à-go-go-related gene (hERG) potassium channel (Q12809 whole entry, looked up): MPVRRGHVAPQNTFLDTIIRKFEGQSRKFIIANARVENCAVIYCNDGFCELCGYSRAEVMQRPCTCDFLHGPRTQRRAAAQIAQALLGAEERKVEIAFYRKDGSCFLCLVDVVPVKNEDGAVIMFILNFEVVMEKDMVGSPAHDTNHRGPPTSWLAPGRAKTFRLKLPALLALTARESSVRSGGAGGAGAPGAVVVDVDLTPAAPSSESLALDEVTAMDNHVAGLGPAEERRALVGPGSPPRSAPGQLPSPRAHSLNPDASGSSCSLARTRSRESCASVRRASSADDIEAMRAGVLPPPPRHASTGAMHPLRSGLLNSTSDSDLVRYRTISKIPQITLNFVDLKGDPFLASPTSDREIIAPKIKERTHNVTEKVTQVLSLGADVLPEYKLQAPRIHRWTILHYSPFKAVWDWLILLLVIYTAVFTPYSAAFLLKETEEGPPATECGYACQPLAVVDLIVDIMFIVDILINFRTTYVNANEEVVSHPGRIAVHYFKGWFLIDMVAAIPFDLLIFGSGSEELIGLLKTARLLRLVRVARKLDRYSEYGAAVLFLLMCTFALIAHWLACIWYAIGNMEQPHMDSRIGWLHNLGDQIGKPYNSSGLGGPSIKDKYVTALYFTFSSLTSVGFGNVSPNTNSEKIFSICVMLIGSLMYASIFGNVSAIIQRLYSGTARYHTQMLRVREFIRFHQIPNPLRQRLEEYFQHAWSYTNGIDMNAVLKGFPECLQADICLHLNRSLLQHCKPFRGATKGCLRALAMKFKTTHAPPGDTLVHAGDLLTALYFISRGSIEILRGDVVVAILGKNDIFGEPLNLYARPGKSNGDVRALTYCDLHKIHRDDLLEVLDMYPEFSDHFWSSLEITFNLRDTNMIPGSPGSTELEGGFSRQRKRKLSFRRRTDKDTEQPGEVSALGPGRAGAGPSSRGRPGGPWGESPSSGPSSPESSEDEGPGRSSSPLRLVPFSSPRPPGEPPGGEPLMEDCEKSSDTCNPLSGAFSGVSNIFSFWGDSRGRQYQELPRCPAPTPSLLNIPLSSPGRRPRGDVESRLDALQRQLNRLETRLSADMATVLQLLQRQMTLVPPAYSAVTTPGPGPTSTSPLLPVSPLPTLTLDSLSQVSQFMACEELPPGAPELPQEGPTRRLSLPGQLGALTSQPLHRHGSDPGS
row,Compound,"hERG current change (%, negative = inhibition) at 10uM [%]"
1,CCO[C@@H]1OC(C(=O)NCc2ccccc2)=C[C@H](c2ccccc2)[C@H]1CCCO,-18.7
2,Cc1ccc(CN(CC(=O)NCC2CCCO2)S(=O)(=O)c2ccc(C)cc2)cc1 (stereo not shown),-1.71
3,O=[N+]([O-])c1ccc(N2CCN(Cc3cccc([N+](=O)[O-])c3)CC2)cc1,-71.8
4,O=C(c1ccc(-c2ccc([N+](=O)[O-])cc2)o1)N1CCN(S(=O)(=O)c2cccs2)CC1,-27.3
5,Cc1ccc(NC(=O)C(C)Sc2nnc(-c3cccnc3)o2)cc1 (stereo not shown),11.9
6,CSc1cccc(NC(=S)N2CCC(c3ccccc3)C2)c1 (stereo not shown),7.54
7,CC(=O)Oc1ccc(-c2cccc(C(=O)N(C)c3ccc(O)cc3)c2)cc1,-17.8
8,Cc1ccccc1OCC(=O)NCC(C)(C)N1CCOCC1,7.19
9,CNC(=O)CSc1nnc(-c2ccco2)n1-c1ccc(C)cc1,-49.5
10,CC(=O)n1cc([C@@H]2C=C(C(=O)N3CCN(C)CC3)O[C@H](OCc3ccc(CO)cc3)C2)c2ccccc21,-41.7
11,CC(C)(C)c1cc(NC(=O)c2cccc([N+](=O)[O-])c2)no1,3.8
12,C#CC[N+](C)(C)CCCCCCCCC.[Br-],-54.9
13,O=S(=O)(NCc1cccs1)c1ccc(Br)s1,2.07
14,CN(C)CCN1C(=O)C(O)=C(C(=O)c2ccco2)C1c1ccccc1F (stereo not shown),11.9
15,O=C(c1ccc(C(F)(F)F)cc1)c1c[nH]c(C(=O)NCCCn2ccnc2)c1,-70.4
16,COc1ccc(S(=O)(=O)Nc2ccc3c(c2)OCO3)cc1OC,21.7
17,COc1ccccc1CNC(=O)COC(=O)c1cc(=O)[nH]c2ccccc12,1.03
18,O=C(CCNC(=O)c1ccc([N+](=O)[O-])cc1)NCCc1ccccc1,-27.8
19,COc1ccccc1N1CCN(C(=O)c2cc3c(=O)n4cccc(C)c4nc3s2)CC1,-11.2
20,CN(C)c1ccc(C2C3C(=O)NC(=O)C3ON2c2ccc(Cl)cc2)cc1 (stereo not shown),-64
21,Cc1ccc(CN(Cc2cccnc2)C(=S)Nc2cccc(Cl)c2C)cc1,8.32
22,COc1ccc(CCNC(=O)C2CCCN2C(=O)Nc2ccc(F)cc2)cc1OC (stereo not shown),16.5
23,CCCc1cc(=O)oc2cc(C)cc(OC(C)C(=O)NCc3ccccn3)c12 (stereo not shown),-8.3

row,Compound,"hERG current change (%, negative = inhibition) at 10uM [%]"
1,O=C(CN1CCN(S(=O)(=O)c2ccc(Br)cc2)CC1)N/N=C/c1ccc(Br)s1,-17.6
2,Cc1ccccc1C(CC(=O)c1cccs1)C(C#N)C#N (stereo not shown),20.2
3,COc1ccc(Br)cc1CN1CCN(CCO)CC1,-0.9
4,CC(/C=N/NC(=O)Cc1cccn1C)=C\c1ccco1,-13.1
5,O=C(Nc1ccc(NC(=O)c2ccc([N+](=O)[O-])o2)cc1Cl)c1ccco1,9.42
6,O=C(COc1ccc2c3c(c(=O)oc2c1)CCC3)NC1CCN(Cc2ccccc2)CC1,-24.9
7,CC(C)CN1CCN(Cc2cccc3c2OCO3)CC1CCO (stereo not shown),-1.45
8,O=C(NCCCO)C(=O)Nc1cc2c3c(c1)CCN3C(=O)CC2,11.8
9,Cc1ccc(C)c(N2CCN(C(=O)c3ccc4nsnc4c3)CC2)c1,-1.44
10,Cc1ccc(C(=O)Nc2nnc(S(=O)(=O)N3CCC(C)CC3)s2)cc1,21.8
11,CC(OC(=O)Cc1n[nH]c(=O)c2ccccc12)C(=O)Nc1ccc(F)cc1Cl (stereo not shown),2.32
12,COc1ccc2nc(C)cc(Nc3cccc(C(=O)O)c3)c2c1,21.7
13,CN(C)CCn1c2c(c(SCC(=O)Nc3ccc4c(c3)OCCO4)nc1=O)CCCC2,-14.8
14,COc1ccc2[nH]c(C(=O)Nc3ccc(F)cc3Br)cc2c1,11.7
15,C=CCc1ccc(OCCCN2CCCC(C)C2)c(OC)c1.O=C(O)C(=O)O (stereo not shown),-65.8
16,Clc1ccc(C(CCN2CCCC2)Cc2ccccc2)cc1 (stereo not shown),-62.7
17,CCOc1ccccc1NC(=O)CSc1nc2ccccc2c(=O)n1CC1CCCO1 (stereo not shown),-68
18,CN1CCC(NCCC(c2ccc(F)cc2)c2ccc(Cl)cc2)CC1 (stereo not shown),-71.5
19,COc1ccc(NC(=O)c2cccc([N+](=O)[O-])c2)cc1,13
20,O=c1cc(-c2ccccc2)cc(-c2ccccc2)n1CCO,-21.5
21,O=C(CCN1C(=O)c2ccccc2C1=O)NNC(=O)c1ccc(Cl)cc1Cl,6.82
22,Cc1ccc(N(CCC(=O)N2CCOCC2)S(=O)(=O)c2ccccc2)cc1,-8.57
23,CCOc1cc(C(=O)N2CCC(CC3CC(c4cccc(Br)c4)=NO3)(C(=O)NCC3CCCCC3)CC2)cc(OCC)c1OCC (stereo not shown),4.14

row,Compound,"hERG current change (%, negative = inhibition) at 10uM [%]"
1,CC(=O)N1CCC(O)(c2cccc(C(F)(F)F)c2)CC1,12.7
2,C#Cc1cccc(C(=O)NC2CCCN(C3Cc4ccccc4C3)C2)c1 (stereo not shown),-64.4
3,COc1cc(OC)cc(C(=O)NNC(=O)c2ccc(-n3cncn3)c([N+](=O)[O-])c2)c1,5.46
4,Cc1ccnc(NC(=O)CNC(=O)c2ccc3ccccc3c2)c1,-12.5
5,Cc1ccc2c(c1)cc(CN(Cc1cccnc1)C(=O)NCc1ccccc1)c1nnnn12,-75.2
6,Cc1onc(C(=O)N2CCN(Cc3ccccc3)CC2)c1[N+](=O)[O-],-10.7
7,Cc1ccc(NC2=NCC(=O)N2C2CCCC2)cc1.Cl,14.7
8,Cc1ccc(Cn2c(=N)c(C(=O)NC3CCCC3)cc3c(=O)n4ccccc4nc32)cc1,-92.7
9,O=C(c1cccnc1Nc1ccccc1F)N1CCOCC1,11.7
10,CCOc1ccccc1-n1c(SCC(=O)Nc2ccccc2C(=O)O)nc2ccccc2c1=O,8.39
11,COc1ccc(CNC(=O)COC(=O)[C@H](Cc2c[nH]c3ccccc23)NC(=O)c2cccs2)cc1,-0.701
12,Cc1cc(Br)c(NC(=O)Cn2c([N+](=O)[O-])cnc2C)cc1C,4.01
13,O=C(COc1coc(CN2CCN(c3ccccc3)CC2)cc1=O)NC1CCCCC1,-46.1
14,COCCNS(=O)(=O)c1ccc2c(c1)Cc1cc(S(=O)(=O)NCCOC)ccc1-2,-22.1
15,COc1ccc(C(=O)Oc2cccc(/C=N/NC(N)=S)c2)cc1,11.7
16,Cc1ccc(S(=O)(=O)c2cc3c(=O)n4ccccc4nc3n(CC3CCCO3)c2=N)cc1C (stereo not shown),-50.8
17,CCc1cc2c(N3CCCCC3)ncnc2s1.Cl,-7.21
18,COc1ccc(OC)c(C(c2nnnn2Cc2ccccc2)N2CCN(C3CCCCC3)CC2)c1.Cl (stereo not shown),-53.9
19,Cc1ccc(OCC(=O)NCCO)c(Br)c1,14.3
20,CCN(CC)CCCN(C(=O)c1ccccc1C)c1nc(-c2ccc(OC)cc2)cs1,-55.5
21,CCN(CC)CCn1c(NS(=O)(=O)c2ccc(Cl)cc2)nc2ccccc21.Cl,-69.8
22,CCOC(=O)CNC(=O)c1ccc(Br)s1,-9.48
23,COc1ccccc1CC(=O)N1CCN(c2ccc(F)cc2)CC1,-11.1

row,Compound,"hERG current change (%, negative = inhibition) at 10uM [%]"
1,COc1cccc(CN2CC=C(c3ccc(F)cc3)CC2)c1,-26.5
2,C=CCc1ccc(OCCOCCN(C)C)c(OC)c1.O=C(O)C(=O)O,-27.5
3,CCOc1ccc(NC(=O)c2ccc(Br)o2)c([N+](=O)[O-])c1,5.5
4,Cc1cccc(OCC(=O)NCCCNC(=O)c2ccc(C)nc2)c1,17.9
5,Cc1oc2c(c(C)cc3oc(=O)c(CC(=O)N[C@@H](CC(C)C)C(=O)O)c(C)c32)c1C,15.8
6,O=C(Nc1nccs1)c1cc2sccc2n1Cc1ccc(Cl)cc1,-2.4
7,O=C(N/C(=C\c1ccc(Cl)cc1)C(=O)N1CCOCC1)c1ccc([N+](=O)[O-])cc1,-83
8,Nc1nc(N2CCN(Cc3ccccc3)CC2)n[nH]1,24.7
9,COc1ccccc1/C=C/C(=O)NC1CC2CCC1C2 (stereo not shown),-3.53
10,COc1cccc(NC(=O)CN(C)CC(=O)Nc2ccc(C)c([N+](=O)[O-])c2)c1,-15.8
11,Cc1ccc(CN2CCN(Cc3nc(C(C)C)cs3)CC2CCO)cc1 (stereo not shown),-68.5
12,Cc1cccn2c(=O)c3cc(C(=O)N4CCOCC4)n(C)c3nc12,-32.1
13,CC(C)CC(=O)NS(=O)(=O)c1ccc(NS(C)(=O)=O)cc1,11.7
14,O=C(CSc1ncnc2sccc12)Nc1ccccc1,21.2
15,Cc1ccc(OCCN2CCN(C)CC2)c([N+](=O)[O-])c1.O=C(O)C(=O)O,6
16,O=C1N(Cc2cccnc2)C[C@@H]2C[C@@H](c3ccc4nonc4c3)N3CCC[C@@]123,-59.1
17,O=C(O)C1Sc2[nH]c(=O)sc2C2c3cc(Cl)ccc3OC(=O)C12 (stereo not shown),14.5
18,O=C(CN1C(=O)NC2(CCCc3ccccc32)C1=O)N1CCN(C(=O)c2ccco2)CC1 (stereo not shown),-34.3
19,CCCCOC(=O)c1ccc(NC(=O)CSc2nncn2C)cc1,-4.57
20,COc1cc(C=O)ccc1OCc1ccncc1,16.5
21,Cc1cc(C)n(-c2c(F)c(F)c(COC(=O)c3ccccc3)c(F)c2F)n1,5.11
22,Cc1ccc(NC(=S)N2CCN(S(=O)(=O)c3ccccc3)CC2)cc1C,11.6
